# The list shows a part of the results. A number with no mark means an inactive call. Activity calls are given as the source filed them. Cut-off read from the data, not from the text of the source: active = inhibition above about 20%; inactive = the rest.
# Molecular target: Neuropeptide Y receptor type 1 (Homo sapiens) (UniProt P25929)
# Assay: NPY-Y1 receptor antagonists, selectivity check, counter-screen for NPY-Y2 antagonist project, cell-based (AID 1256);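 note: cells challenged with NPY then isoproterenol with cAMP sensed through a CNG channel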
# Settings: cell-based NPY-Y1 antagonism counterscreen; at 3.6 µM; active compounds read high
# Sequence of Neuropeptide Y receptor type 1 (Homo sapiens) (P25929 whole entry, looked up): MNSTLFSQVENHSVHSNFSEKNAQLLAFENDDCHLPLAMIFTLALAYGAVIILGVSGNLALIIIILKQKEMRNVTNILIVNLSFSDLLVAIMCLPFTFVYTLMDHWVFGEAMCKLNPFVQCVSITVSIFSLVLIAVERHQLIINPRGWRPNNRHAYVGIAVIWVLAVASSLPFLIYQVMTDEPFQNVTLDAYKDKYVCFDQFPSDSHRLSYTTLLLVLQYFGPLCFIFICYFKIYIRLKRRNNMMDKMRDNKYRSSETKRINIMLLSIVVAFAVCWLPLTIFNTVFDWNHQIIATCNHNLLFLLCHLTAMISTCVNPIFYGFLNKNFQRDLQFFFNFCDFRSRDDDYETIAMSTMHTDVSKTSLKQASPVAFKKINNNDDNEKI
row,Structure (SMILES),inhibition
1,CCOc1ccc(C(O)Cn2c(=N)n(CCN3CCCCC3)c3ccccc32)cc1 (stereo unspecified),13.1%
2,Cc1ccccc1OC(=O)Cn1c(C(F)(F)F)nc2ccccc21,7.05%
3,CCCc1nc(SCC(=O)Nc2ccccc2OC)c2c(=O)n(C)c(=O)n(C)c2n1,20.6% (active)
4,Cc1ccc(NC(=O)CN2CCC3(O)CCCCC3C2c2ccc3c(c2)OCO3)c(C)c1 (stereo unspecified),5.96%
5,N=c1n(Cc2ccc(Cl)cc2)c2ccccc2n1CC(O)c1ccco1 (stereo unspecified),13.8%
6,O=C(Oc1ccccc1)Oc1ccc2c(c1)oc(=O)c1ccccc12,3.68%
7,CCCCC(O)(CCCC)C(=O)NN(C(=O)CCl)c1ccccc1,7.18%
8,COc1ccc(-c2noc(COc3ccc(Cl)c(C)c3)n2)cc1,13.3%
9,COc1ccc(/C(N)=N/OC(=O)CCCc2ccccc2)cc1,6.54%
10,Cc1cccc(OCC(O)Cn2c(=N)n(CCN3CCOCC3)c3ccccc32)c1 (stereo unspecified),4.2%
11,O=C(Nc1nnc(SCc2c(Cl)cccc2Cl)s1)C1CCCO1 (stereo unspecified),12.1%
12,CCCCCNC(=O)Cc1ccc(OC)cc1,1.16%
13,CCOc1ccc(S(=O)(=O)N/N=C(\C)c2ccc(Cl)c(Cl)c2Cl)cc1,17.7%
14,Cc1ccc(CCC(=O)Nc2ncc(Cc3cc(Cl)ccc3Cl)s2)o1,18.8%
15,Cc1cc(C(=O)OCC(=O)N2c3ccccc3NC(=O)C2(C)C)c(C)n1-c1ccccc1,5.21%
16,COC(=O)c1ccc(CSc2nc3cc(Cl)ccc3o2)cc1,11.2%
